# Unmarked numbers belong to inactive results. Results filed as inconclusive are left out. Where a call stands in place of a potency, no number is given. The source made the active and inactive calls. Unless noted, calls come from the whole dose curve; as a rule, active = well fitted curve in the direction sought with a large enough effect in the repeat runs; inconclusive = weak or mixed curves; inactive = no such curve, though single readings can be large; an effect the other way counts as inactive or inconclusive.
# Columns and labels:
# [1] = qHTS assay to identify small molecule antagonists of the androgen receptor (AR) signaling pathway using the MDA cell line in the presence of 0.5 nM R1881 - cell viability counter screen (AID 1259242); note: nearly all actives have a fitted effect of over 45% in size
# Summary of the method: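 Counter screen for cytotoxicity run in the same wells as the AR antagonist reporter screen: MDA-kb2 cells were treated 16 hr with test compounds and 0.5 nM R1881, then live-cell protease activity was measured by fluorescence.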
# [2] = qHTS assay to identify small molecule HDAC inhibitors (AID 1259364); note: nearly all actives have a fitted effect of over 45% in size; note: potency is the fitted concentration of half-maximal effect; for activity change, negative = inhibition: top concentration of the series differs between compounds
# Summary of the method: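 Luminescence from a cell-permeant luminogenic class I/II HDAC substrate reports endogenous deacetylase activity in intact HCT-116 cells treated with compounds for 2 h.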
# [3] = qHTS assay to identify small molecule HDAC inhibitors - cell viability counter screen (AID 1259365); note: series mostly up to about 92 µM; nearly all actives have a fitted effect of over 50% in size
# Summary of the method: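 Cytotoxicity was gauged in wild-type HCT-116 cells after a brief 2hr treatment with DMSO-dissolved compounds at 37C and 5% CO2, using CellTiter-Glo luminescence developed for 30min at room temperature.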
# [4] = qHTS assay to identify small molecule agonists of the sonic hedgehog signaling (Shh) pathway - cell viability counter screen (AID 1259366); note: nearly all actives have a fitted effect of over 50% in size; note: potency is the fitted concentration of half-maximal effect
# Summary of the method: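 Stable Gli1-Luc NIH/3T3 clone, 2,000 cells/well. Compound exposure 24hr at 37C. Read-out: CellTiter-Fluor fluorescence.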
# [5] = qHTS assay to identify small molecule antagonists of the sonic hedgehog signaling (Shh) pathway - cell viability counter screen (AID 1259367); note: nearly all actives have a fitted effect of over 55% in size; note: potency is the fitted concentration of half-maximal effect
# Summary of the method: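 NIH/3T3-derived Gli1-Luc reporter cells (2,000 per well) rested 4 hr at 37 C, then received DMSO compounds plus conditioned medium. After 23 hr of treatment, CellTiter-Fluor was added for 1 hr at 37C and fluorescence read.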
# [6] = qHTS assay to identify small molecule agonists of the sonic hedgehog signaling (Shh) pathway (AID 1259368; calls by dose curve;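 note: NIH/3T3-derived 3T3Gli1-Luc cells carrying a stable Gli1-driven firefly luciferase reporter; series mostly up to about 92 µM; nearly all actives have a fitted effect of over 15% in size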)
# Summary of the method: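 3T3Gli1-Luc (NIH/3T3 clone, stable Gli1-Luc); 4 hr pre-incubation, then cpd in DMSO 24 hr, 37 C/5% CO2; luciferase reagent 30 min RT; luminescence.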
# [7] = qHTS assay to identify small molecule antagonists of the sonic hedgehog signaling (Shh) pathway (AID 1259369; calls by dose curve; note: nearly all actives have a fitted effect of over 45% in size; note: potency is the fitted concentration of half-maximal effect)
# Summary of the method: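 3T3Gli1-Luc, conditioned-medium-stimulated, 24hr cpd, 37C/5% CO2; Gli1-driven firefly Luc luminescence after 30min RT with luciferase reagent. Cells plated 4hr before cpd.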
compound,measurement,setting,value
CCC(=O)OC1(c2ccccc2)CCN(C)CC1,Potency,[1],inactive
same,Potency,[2],inactive
same,outcome,[3],inactive
same,Potency,[4],inactive
same,Potency,[5],inactive
same,outcome,[6],inactive
O=C(O)C(F)(F)C(F)(F)C(F)(F)C(F)(F)C(F)(F)C(F)(F)F,Potency,[1],inactive
same,Potency,[2],inactive
same,outcome,[3],inactive
same,Potency,[4],inactive
same,outcome,[6],inactive
same,Potency,[7],inactive
c1ccc2c(c1)CCNC2,Potency,[1],inactive
same,Potency,[2],inactive
same,outcome,[3],inactive
same,Potency,[4],inactive
same,Potency,[5],inactive
same,outcome,[6],inactive
CON(C)C(=O)Nc1ccc(Br)cc1,Potency,[1],inactive
same,Potency,[2],24.3 µM (active)
same,outcome,[3],inactive
same,Potency,[4],inactive
same,Potency,[5],inactive
same,outcome,[6],inactive
same,Potency,[7],inactive
NC(=O)CS(=O)C(c1ccccc1)c1ccccc1 (centres undefined),Potency,[1],inactive
same,Potency,[2],inactive
same,outcome,[3],inactive
same,Potency,[4],inactive
same,Potency,[5],inactive
same,outcome,[6],inactive
same,Potency,[7],inactive
O=C(Cl)OCc1ccccc1,Potency,[1],inactive
same,Potency,[2],inactive
same,outcome,[3],inactive
same,Potency,[4],inactive
same,Potency,[5],inactive
same,outcome,[6],inactive
same,Potency,[7],inactive
Oc1ccc2c3c1O[C@H]1[C@@H](O)C=C[C@H]4[C@@H](C2)NCC[C@@]341,Potency,[1],inactive
same,Potency,[2],inactive
same,outcome,[3],inactive
same,Potency,[4],28.1 µM (active)
same,outcome,[6],inactive
same,Potency,[7],1.99 µM (active)
O=C(Cl)C(Cl)Cl,Potency,[1],inactive
same,Potency,[2],inactive
same,outcome,[3],inactive
same,Potency,[4],inactive
same,outcome,[6],inactive
same,Potency,[7],inactive
CCOC(=O)C(Cl)Cc1cc(-n2nc(C)n(C(F)F)c2=O)c(F)cc1Cl (centres undefined),Potency,[1],inactive
same,Potency,[2],inactive
same,outcome,[3],inactive
same,Potency,[4],inactive
same,Potency,[5],inactive
same,outcome,[6],inactive
same,Potency,[7],inactive
CON(C)C(=O)Nc1ccc(Br)c(Cl)c1,Potency,[1],inactive
same,Potency,[2],27.3 µM (active)
same,outcome,[3],inactive
same,Potency,[4],inactive
same,Potency,[5],inactive
same,outcome,[6],inactive
CN(C)CCc1c[nH]c2cccc(OP(=O)(O)O)c12,Potency,[1],inactive
same,Potency,[2],inactive
same,outcome,[3],inactive
same,Potency,[4],inactive
same,Potency,[5],inactive
same,outcome,[6],inactive
same,Potency,[7],inactive
CCC(C)C(C)(COC(N)=O)COC(N)=O (centres undefined),Potency,[1],inactive
same,Potency,[2],inactive
same,outcome,[3],inactive
same,Potency,[4],inactive
same,Potency,[5],inactive
same,outcome,[6],inactive
C=CC=O,Potency,[1],inactive
same,outcome,[3],inactive
same,Potency,[4],inactive
same,Potency,[5],inactive
same,outcome,[6],inactive
same,Potency,[7],inactive
CC(C)C(C)(N)C#N (centres undefined),Potency,[1],inactive
same,Potency,[2],inactive
same,outcome,[3],inactive
same,outcome,[6],inactive
same,Potency,[7],inactive
Cc1ccc2cc(C)ccc2c1,Potency,[1],inactive
same,Potency,[2],inactive
same,Potency,[4],inactive
same,outcome,[6],inactive
same,Potency,[7],inactive
Cl/C=C/CCl,Potency,[1],inactive
same,Potency,[2],inactive
same,Potency,[4],inactive
same,Potency,[5],inactive
same,outcome,[6],inactive
CCCCS(=O)(=O)Cl,Potency,[1],inactive
same,outcome,[3],inactive
same,Potency,[5],inactive
same,outcome,[6],inactive
same,Potency,[7],inactive
CCOC(=O)COc1ccc(Cl)cc1Cl,Potency,[1],inactive
same,Potency,[2],inactive
same,Potency,[5],inactive
same,outcome,[6],inactive
same,Potency,[7],inactive
CCC(=O)c1ccc(Cl)cc1,Potency,[1],inactive
same,Potency,[2],inactive
same,Potency,[4],inactive
same,Potency,[5],inactive
same,outcome,[6],inactive
same,Potency,[7],inactive
CC(=O)OCC1=C(C(=O)O)N2C(=O)[C@@H](N)[C@H]2SC1,"viability change, negative = cytotoxic",[1],4.78% [at 19 µM]
same,"activity change, negative = inhibition",[2],-0.068% [at 19 µM]
same,"activity change, negative = cytotoxicity",[3],0.172% [at 19 µM]
same,activity change,[6],0.594% [at 18.9 µM]
same,"activity change, negative = inhibition",[7],1.15% [at 19 µM]
O=C(O)C(Cl)Br (centres undefined),Potency,[1],inactive
same,Potency,[2],inactive
same,outcome,[3],inactive
same,Potency,[5],inactive
same,outcome,[6],inactive
same,Potency,[7],inactive
O=C(O)CBr,Potency,[1],inactive
same,Potency,[2],inactive
same,Potency,[4],inactive
same,Potency,[5],inactive
same,outcome,[6],inactive
same,Potency,[7],inactive
ClCCCCl,Potency,[1],inactive
same,Potency,[2],inactive
same,outcome,[3],inactive
same,Potency,[5],inactive
same,outcome,[6],inactive
same,Potency,[7],inactive
c1cncc([C@@H]2CCCCN2)c1,Potency,[1],inactive
same,outcome,[3],inactive
same,Potency,[4],inactive
same,Potency,[5],inactive
same,outcome,[6],inactive
same,Potency,[7],inactive
C#CC(C)(C)O,Potency,[1],inactive
same,Potency,[2],inactive
same,Potency,[4],inactive
same,Potency,[5],inactive
same,outcome,[6],inactive
same,Potency,[7],inactive
CCCCCCCCBr,Potency,[1],inactive
same,Potency,[2],inactive
same,outcome,[3],inactive
same,Potency,[5],inactive
same,outcome,[6],inactive
same,Potency,[7],inactive
CC(C)c1ccc(O)cc1,Potency,[1],inactive
same,outcome,[3],inactive
same,Potency,[4],inactive
same,Potency,[5],inactive
same,outcome,[6],inactive
same,Potency,[7],inactive
CCCCOC(C)=O,Potency,[1],inactive
same,outcome,[3],inactive
same,Potency,[4],inactive
same,outcome,[6],inactive
same,Potency,[7],inactive
CC(C)(C1CCC(O)CC1)C1CCC(O)CC1 (centres undefined),Potency,[1],inactive
same,outcome,[3],inactive
same,Potency,[4],inactive
same,Potency,[5],inactive
same,outcome,[6],inactive
same,Potency,[7],inactive
CCC1(c2cccc(O)c2)CCCCN(C)C1 (centres undefined),Potency,[1],inactive
same,outcome,[3],inactive
same,outcome,[6],inactive
C=CC(=O)OCCN(C)C,Potency,[1],inactive
same,outcome,[3],inactive
same,Potency,[4],inactive
same,outcome,[6],inactive
CC(Cl)(Cl)Cl,Potency,[1],inactive
same,outcome,[3],inactive
same,Potency,[5],inactive
same,outcome,[6],inactive
same,Potency,[7],inactive
CCCCCCC1CCOC1=O (centres undefined),Potency,[1],inactive
same,Potency,[2],inactive
same,Potency,[4],inactive
same,outcome,[6],inactive
same,Potency,[7],inactive
CCN1CCCC1CNC(=O)C(O)(c1ccccc1)c1ccccc1 (centres undefined),Potency,[1],inactive
same,outcome,[3],inactive
same,Potency,[4],inactive
same,Potency,[5],inactive
same,outcome,[6],inactive
CC[C@@H](CO)NC(=O)[C@@H]1C=C2c3cccc4c3c(cn4C)C[C@H]2N(C)C1,Potency,[1],inactive
same,Potency,[2],inactive
same,Potency,[4],inactive
same,Potency,[5],inactive
same,outcome,[6],inactive
same,Potency,[7],inactive
C[C@@H](N)[C@@H](O)c1ccccc1,Potency,[1],inactive
same,outcome,[3],inactive
same,Potency,[5],inactive
same,outcome,[6],inactive
same,Potency,[7],inactive
O=C1CCCCC1Cl (centres undefined),Potency,[1],inactive
same,Potency,[2],inactive
same,outcome,[3],inactive
same,outcome,[6],inactive
same,Potency,[7],inactive
O=C(CCl)NCO,Potency,[1],inactive
same,Potency,[2],inactive
same,Potency,[4],inactive
same,Potency,[5],inactive
same,outcome,[6],inactive
N#CC(Br)(Br)C(N)=O,Potency,[1],inactive
same,outcome,[3],inactive
same,Potency,[4],inactive
same,Potency,[5],54.5 µM (active)
same,outcome,[6],inactive
same,Potency,[7],inactive
OCC(Cl)CCl (centres undefined),Potency,[1],inactive
same,Potency,[4],inactive
same,Potency,[5],inactive
same,outcome,[6],inactive
same,Potency,[7],inactive
CCc1cc(OC)c(C[C@H](C)N)cc1OC,Potency,[1],inactive
same,outcome,[3],inactive
same,Potency,[5],inactive
same,outcome,[6],inactive
same,Potency,[7],inactive
O=C(Cl)c1ccccc1,Potency,[1],inactive
same,Potency,[2],inactive
same,outcome,[3],inactive
same,outcome,[6],inactive
CCC1(CC)C(=O)C=CNC1=O,Potency,[1],inactive
same,Potency,[2],inactive
same,outcome,[3],inactive
same,outcome,[6],inactive
same,Potency,[7],inactive
CCNP(=S)(OC)O/C(C)=C/C(=O)OC(C)C (centres undefined),Potency,[1],inactive
same,outcome,[3],inactive
same,Potency,[5],inactive
same,outcome,[6],inactive
COC(=O)[C@@H](N)CCCN/C(N)=N/[N+](=O)[O-],Potency,[1],inactive
same,outcome,[3],inactive
same,Potency,[4],inactive
same,outcome,[6],inactive
same,Potency,[7],inactive
C/C(=N\NC(=O)Nc1cc(F)cc(F)c1)c1ncccc1C(=O)O,Potency,[1],inactive
same,Potency,[2],inactive
same,Potency,[4],inactive
same,outcome,[6],inactive
same,Potency,[7],inactive
CCOC(=O)C(SP(=S)(OC)OC)c1ccccc1 (centres undefined),Potency,[1],inactive
same,Potency,[2],inactive
same,Potency,[4],inactive
same,Potency,[5],inactive
same,outcome,[6],inactive
same,Potency,[7],inactive
Cc1cccc2sc3nncn3c12,Potency,[1],inactive
same,Potency,[2],inactive
same,outcome,[6],inactive
same,Potency,[7],inactive
